# In PMC11006913:
# Numbering of substitutions follows the chain as printed.
# Tests used:
# Assay in all cases: PBM; 200 nM protein, PBS
# Conditions in all cases: dsDNA, one strand shown
# [1] = molecular target: CRX (Homo sapiens, UniProt O43186 26-111)
# [2] = molecular target: T1, SIX6 (Homo sapiens, UniProt O95475 114-200, L167I)
# T1 sequence: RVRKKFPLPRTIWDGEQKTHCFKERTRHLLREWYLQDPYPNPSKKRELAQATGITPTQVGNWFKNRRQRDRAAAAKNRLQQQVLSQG
# [3] = molecular target: T2, SIX6 (Homo sapiens, UniProt O95475 114-200, L143V)
# T2 sequence: T1 sequence with L30V, I54L
# [4] = molecular target: T3, SIX6 (Homo sapiens, UniProt O95475 114-200, H141N)
# T3 sequence: T1 sequence with H28N, I54L
# [5] = molecular target: T4, SIX6 (Homo sapiens, UniProt O95475 114-200, T165P)
# T4 sequence: T1 sequence with T52P, I54L
# [6] = molecular target: T5, SIX6 (Homo sapiens, UniProt O95475 114-200, L167M)
# T5 sequence: T1 sequence with I54M
# [7] = molecular target: T6, SIX6 (Homo sapiens, UniProt O95475 114-200, L143M)
# T6 sequence: T1 sequence with L30M, I54L
# [8] = molecular target: T7, SIX6 (Homo sapiens, UniProt O95475 114-200, L143I)
# T7 sequence: T1 sequence with L30I, I54L
# [9] = molecular target: T8, SIX6 (Homo sapiens, UniProt O95475 114-200, T165G)
# T8 sequence: T1 sequence with T52G, I54L
# [10] = molecular target: T9, SIX6 (Homo sapiens, UniProt O95475 114-200, T139Q)
# T9 sequence: T1 sequence with T26Q, I54L
# [11] = molecular target: CRX (Homo sapiens, UniProt O43186 26-111, E42D)
# Chain of CRX (Homo sapiens, UniProt O43186 26-111, E42D) (O43186 26-111 E42D): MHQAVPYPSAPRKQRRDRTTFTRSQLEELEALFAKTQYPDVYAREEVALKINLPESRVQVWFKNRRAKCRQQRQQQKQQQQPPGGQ
# [12] = molecular target: T10, SIX6 (Homo sapiens, UniProt O95475 114-200, T165A)
# T10 sequence: T1 sequence with T52A, I54L
# [13] = molecular target: T11, SIX6 (Homo sapiens, UniProt O95475 114-200, L167V)
# T11 sequence: T1 sequence with I54V
# [14] = molecular target: T12, SIX6 (Homo sapiens, UniProt O95475 114-200)
# T12 sequence: T1 sequence with I54L
# [15] = molecular target: T13, SIX6 (Homo sapiens, UniProt O95475 114-200, T165I)
# T13 sequence: T1 sequence with T52I, I54L
# [16] = molecular target: CRX (Homo sapiens, UniProt O43186 26-111, R41L)
# Chain of CRX (Homo sapiens, UniProt O43186 26-111, R41L) (O43186 26-111 R41L): as the sequence (O43186 26-111 E42D) above, with R16L, D17E counted along it
# [17] = molecular target: HOXB9 (Homo sapiens, UniProt P17482 171-250, T197M)
# Chain of HOXB9 (Homo sapiens, UniProt P17482 171-250, T197M) (P17482 171-250 T197M): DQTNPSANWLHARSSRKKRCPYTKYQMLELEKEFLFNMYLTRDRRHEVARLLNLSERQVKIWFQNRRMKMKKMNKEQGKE
# [18] = molecular target: HOXC9 (Homo sapiens, UniProt P31274 178-260, K195R)
# Chain of HOXC9 (Homo sapiens, UniProt P31274 178-260, K195R) (P31274 178-260 K195R): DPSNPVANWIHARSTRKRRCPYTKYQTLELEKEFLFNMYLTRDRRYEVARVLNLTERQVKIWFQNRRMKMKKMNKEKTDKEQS
# [19] = molecular target: HOXA7 (Homo sapiens, UniProt P31268 116-202)
# Chain of HOXA7 (Homo sapiens, UniProt P31268 116-202) (P31268 116-202): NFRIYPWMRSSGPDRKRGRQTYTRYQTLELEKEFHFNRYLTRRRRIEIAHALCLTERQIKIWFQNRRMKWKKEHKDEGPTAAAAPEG
# [20] = molecular target: HOXC10 (Homo sapiens, UniProt Q9NYD6 254-340)
# Chain of HOXC10 (Homo sapiens, UniProt Q9NYD6 254-340) (Q9NYD6 254-340): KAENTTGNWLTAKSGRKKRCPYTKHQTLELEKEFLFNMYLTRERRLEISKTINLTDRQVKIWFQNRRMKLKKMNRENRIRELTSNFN
# [21] = molecular target: HOXB9 (Homo sapiens, UniProt P17482 171-250)
# Chain of HOXB9 (Homo sapiens, UniProt P17482 171-250) (P17482 171-250): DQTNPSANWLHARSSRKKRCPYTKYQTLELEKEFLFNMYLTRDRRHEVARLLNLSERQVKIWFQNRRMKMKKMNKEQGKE
# [22] = molecular target: HOXC9 (Homo sapiens, UniProt P31274 178-260)
# Chain of HOXC9 (Homo sapiens, UniProt P31274 178-260) (P31274 178-260): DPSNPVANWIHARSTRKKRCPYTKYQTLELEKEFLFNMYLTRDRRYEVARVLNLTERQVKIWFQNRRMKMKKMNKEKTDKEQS
# [23] = molecular target: HOXD13 (Homo sapiens, UniProt P35453 263-343, T313R)
# Chain of HOXD13 (Homo sapiens, UniProt P35453 263-343, T313R) (P35453 263-343 T313R): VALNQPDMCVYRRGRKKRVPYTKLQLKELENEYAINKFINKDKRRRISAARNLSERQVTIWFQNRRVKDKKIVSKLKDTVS
# [24] = molecular target: HOXC9 (Homo sapiens, UniProt P31274 178-260, R193K)
# Chain of HOXC9 (Homo sapiens, UniProt P31274 178-260, R193K) (P31274 178-260 R193K): as the sequence (P31274 178-260) above, with R16K counted along it
# [25] = molecular target: HOXD13 (Homo sapiens, UniProt P35453 263-343)
# Chain of HOXD13 (Homo sapiens, UniProt P35453 263-343) (P35453 263-343): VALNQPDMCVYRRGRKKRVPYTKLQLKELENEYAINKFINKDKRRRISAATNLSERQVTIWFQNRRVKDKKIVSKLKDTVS
# [26] = molecular target: HOXC10 (Homo sapiens, UniProt Q9NYD6 254-340, K271E)
# Chain of HOXC10 (Homo sapiens, UniProt Q9NYD6 254-340, K271E) (Q9NYD6 254-340 K271E): as the sequence (Q9NYD6 254-340) above, with K18E counted along it
# [27] = molecular target: HOXD13 (Homo sapiens, UniProt P35453 263-343, T313A)
# Chain of HOXD13 (Homo sapiens, UniProt P35453 263-343, T313A) (P35453 263-343 T313A): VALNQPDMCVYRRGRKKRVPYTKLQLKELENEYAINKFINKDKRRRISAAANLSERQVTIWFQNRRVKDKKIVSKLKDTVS
# [28] = molecular target: HOXB9 (Homo sapiens, UniProt P17482 171-250, R186Q)
# Chain of HOXB9 (Homo sapiens, UniProt P17482 171-250, R186Q) (P17482 171-250 R186Q): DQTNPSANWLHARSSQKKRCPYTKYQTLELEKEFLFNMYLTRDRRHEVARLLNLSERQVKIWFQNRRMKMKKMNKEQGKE
# [29] = molecular target: HOXC9 (Homo sapiens, UniProt P31274 178-260, R222W)
# Chain of HOXC9 (Homo sapiens, UniProt P31274 178-260, R222W) (P31274 178-260 R222W): as the sequence (P31274 178-260) above, with R45W counted along it
# [30] = molecular target: HOXA7 (Homo sapiens, UniProt P31268 116-202, W177C)
# Chain of HOXA7 (Homo sapiens, UniProt P31268 116-202, W177C) (P31268 116-202 W177C): as the sequence (P31268 116-202) above, with W62C counted along it
# [31] = molecular target: T14, PAX4 (Homo sapiens, UniProt O43316 9-242, R200K)
# T14 sequence: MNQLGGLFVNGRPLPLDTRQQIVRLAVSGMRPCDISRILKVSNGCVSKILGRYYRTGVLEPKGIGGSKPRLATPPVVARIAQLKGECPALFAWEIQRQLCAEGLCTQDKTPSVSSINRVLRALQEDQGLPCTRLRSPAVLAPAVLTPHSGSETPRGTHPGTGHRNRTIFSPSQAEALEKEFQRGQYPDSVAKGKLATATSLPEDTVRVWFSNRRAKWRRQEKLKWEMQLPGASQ
# [32] = molecular target: T15, PAX4 (Homo sapiens, UniProt O43316 9-242)
# T15 sequence: T14 sequence with K192R
# [33] = molecular target: HOXB6 (Homo sapiens, UniProt P17509 132-218, K202E)
# Chain of HOXB6 (Homo sapiens, UniProt P17509 132-218, K202E) (P17509 132-218 K202E): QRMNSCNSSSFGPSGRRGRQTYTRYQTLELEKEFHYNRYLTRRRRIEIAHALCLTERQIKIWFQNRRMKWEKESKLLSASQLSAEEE
# [34] = molecular target: ALX3 (Homo sapiens, UniProt O95076 139-225, N203Q)
# Chain of ALX3 (Homo sapiens, UniProt O95076 139-225, N203Q) (O95076 139-225 N203Q): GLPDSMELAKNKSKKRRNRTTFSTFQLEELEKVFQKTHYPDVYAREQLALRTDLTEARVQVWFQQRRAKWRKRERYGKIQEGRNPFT
# [35] = molecular target: T16, PAX4 (Homo sapiens, UniProt O43316 9-242, R200Q)
# T16 sequence: T14 sequence with K192Q
# [36] = molecular target: T17, PAX4 (Homo sapiens, UniProt O43316 9-242, F177V)
# T17 sequence: T14 sequence with F169V, K192R
# [37] = molecular target: T18, PAX4 (Homo sapiens, UniProt O43316 9-242, F177Y)
# T18 sequence: T14 sequence with F169Y, K192R
# [38] = molecular target: HESX1 (Homo sapiens, UniProt Q9UBX0 95-180, R109Q)
# Chain of HESX1 (Homo sapiens, UniProt Q9UBX0 95-180, R109Q) (Q9UBX0 95-180 R109Q): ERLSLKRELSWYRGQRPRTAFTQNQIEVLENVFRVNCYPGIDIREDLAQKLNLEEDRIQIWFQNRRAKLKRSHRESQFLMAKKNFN
# [39] = molecular target: HESX1 (Homo sapiens, UniProt Q9UBX0 95-180, F115L)
# Chain of HESX1 (Homo sapiens, UniProt Q9UBX0 95-180, F115L) (Q9UBX0 95-180 F115L): as the sequence (Q9UBX0 95-180 R109Q) above, with Q15R, F21L counted along it
# [40] = molecular target: T19, PAX4 (Homo sapiens, UniProt O43316 9-242, R227W)
# T19 sequence: T14 sequence with K192R, R219W
# [41] = molecular target: ALX3 (Homo sapiens, UniProt O95076 139-225, N203S)
# Chain of ALX3 (Homo sapiens, UniProt O95076 139-225, N203S) (O95076 139-225 N203S): as the sequence (O95076 139-225 N203Q) above, with Q65S counted along it
# [42] = molecular target: HOXB6 (Homo sapiens, UniProt P17509 132-218)
# Chain of HOXB6 (Homo sapiens, UniProt P17509 132-218) (P17509 132-218): as the sequence (P17509 132-218 K202E) above, with E71K counted along it
# Chain of CRX (Homo sapiens, UniProt O43186 26-111) (O43186 26-111): as the sequence (O43186 26-111 E42D) above, with D17E counted along it
sequence,measurement,setting,value
ACGCAACG,binding signal,[1],"8.38 upbm affinity estimate (log intensity, higher = more binding, comparable within an allelic series)"
same,binding signal,[2],"9.07 upbm affinity estimate (log intensity, higher = more binding, comparable within an allelic series)"
same,binding signal,[3],"9.09 upbm affinity estimate (log intensity, higher = more binding, comparable within an allelic series)"
same,binding signal,[4],"9.09 upbm affinity estimate (log intensity, higher = more binding, comparable within an allelic series)"
same,binding signal,[5],"9.22 upbm affinity estimate (log intensity, higher = more binding, comparable within an allelic series)"
same,binding signal,[6],"9.12 upbm affinity estimate (log intensity, higher = more binding, comparable within an allelic series)"
same,binding signal,[7],"9.21 upbm affinity estimate (log intensity, higher = more binding, comparable within an allelic series)"
same,binding signal,[8],"9.08 upbm affinity estimate (log intensity, higher = more binding, comparable within an allelic series)"
same,binding signal,[9],"9.2 upbm affinity estimate (log intensity, higher = more binding, comparable within an allelic series)"
same,binding signal,[10],"9.17 upbm affinity estimate (log intensity, higher = more binding, comparable within an allelic series)"
same,binding signal,[11],"8.41 upbm affinity estimate (log intensity, higher = more binding, comparable within an allelic series)"
same,binding signal,[12],"9.14 upbm affinity estimate (log intensity, higher = more binding, comparable within an allelic series)"
same,binding signal,[13],"9.19 upbm affinity estimate (log intensity, higher = more binding, comparable within an allelic series)"
same,binding signal,[14],"9.12 upbm affinity estimate (log intensity, higher = more binding, comparable within an allelic series)"
same,binding signal,[15],"9.12 upbm affinity estimate (log intensity, higher = more binding, comparable within an allelic series)"
same,binding signal,[16],"8.43 upbm affinity estimate (log intensity, higher = more binding, comparable within an allelic series)"
ATTTATGG,binding signal,[1],"10.2 upbm affinity estimate (log intensity, higher = more binding, comparable within an allelic series)"
same,binding signal,[17],"9.79 upbm affinity estimate (log intensity, higher = more binding, comparable within an allelic series)"
same,binding signal,[18],"12.7 upbm affinity estimate (log intensity, higher = more binding, comparable within an allelic series)"
same,binding signal,[19],"10.6 upbm affinity estimate (log intensity, higher = more binding, comparable within an allelic series)"
same,binding signal,[20],"12.5 upbm affinity estimate (log intensity, higher = more binding, comparable within an allelic series)"
same,binding signal,[21],"12.1 upbm affinity estimate (log intensity, higher = more binding, comparable within an allelic series)"
same,binding signal,[11],"9.96 upbm affinity estimate (log intensity, higher = more binding, comparable within an allelic series)"
same,binding signal,[22],"12.9 upbm affinity estimate (log intensity, higher = more binding, comparable within an allelic series)"
same,binding signal,[23],"10.8 upbm affinity estimate (log intensity, higher = more binding, comparable within an allelic series)"
same,binding signal,[24],"12.8 upbm affinity estimate (log intensity, higher = more binding, comparable within an allelic series)"
same,binding signal,[25],"12.1 upbm affinity estimate (log intensity, higher = more binding, comparable within an allelic series)"
same,binding signal,[26],"11.7 upbm affinity estimate (log intensity, higher = more binding, comparable within an allelic series)"
same,binding signal,[27],"11.8 upbm affinity estimate (log intensity, higher = more binding, comparable within an allelic series)"
same,binding signal,[28],"11.8 upbm affinity estimate (log intensity, higher = more binding, comparable within an allelic series)"
same,binding signal,[29],"11.2 upbm affinity estimate (log intensity, higher = more binding, comparable within an allelic series)"
same,binding signal,[30],"8.83 upbm affinity estimate (log intensity, higher = more binding, comparable within an allelic series)"
same,binding signal,[16],"9.82 upbm affinity estimate (log intensity, higher = more binding, comparable within an allelic series)"
ATATTAAT,binding signal,[1],"11.6 upbm affinity estimate (log intensity, higher = more binding, comparable within an allelic series)"
same,binding signal,[17],"10.2 upbm affinity estimate (log intensity, higher = more binding, comparable within an allelic series)"
same,binding signal,[18],"12.5 upbm affinity estimate (log intensity, higher = more binding, comparable within an allelic series)"
same,binding signal,[19],"11.2 upbm affinity estimate (log intensity, higher = more binding, comparable within an allelic series)"
same,binding signal,[31],"11.7 upbm affinity estimate (log intensity, higher = more binding, comparable within an allelic series)"
same,binding signal,[32],"12.1 upbm affinity estimate (log intensity, higher = more binding, comparable within an allelic series)"
same,binding signal,[33],"10.1 upbm affinity estimate (log intensity, higher = more binding, comparable within an allelic series)"
same,binding signal,[21],"11.8 upbm affinity estimate (log intensity, higher = more binding, comparable within an allelic series)"
same,binding signal,[11],"11.5 upbm affinity estimate (log intensity, higher = more binding, comparable within an allelic series)"
same,binding signal,[22],"12.5 upbm affinity estimate (log intensity, higher = more binding, comparable within an allelic series)"
same,binding signal,[34],"8.63 upbm affinity estimate (log intensity, higher = more binding, comparable within an allelic series)"
same,binding signal,[23],"10.8 upbm affinity estimate (log intensity, higher = more binding, comparable within an allelic series)"
same,binding signal,[35],"11.9 upbm affinity estimate (log intensity, higher = more binding, comparable within an allelic series)"
same,binding signal,[24],"12.5 upbm affinity estimate (log intensity, higher = more binding, comparable within an allelic series)"
same,binding signal,[36],"10.7 upbm affinity estimate (log intensity, higher = more binding, comparable within an allelic series)"
same,binding signal,[26],"11.8 upbm affinity estimate (log intensity, higher = more binding, comparable within an allelic series)"
same,binding signal,[37],"11 upbm affinity estimate (log intensity, higher = more binding, comparable within an allelic series)"
same,binding signal,[38],"8.59 upbm affinity estimate (log intensity, higher = more binding, comparable within an allelic series)"
same,binding signal,[28],"11.5 upbm affinity estimate (log intensity, higher = more binding, comparable within an allelic series)"
same,binding signal,[29],"11.1 upbm affinity estimate (log intensity, higher = more binding, comparable within an allelic series)"
same,binding signal,[39],"8.13 upbm affinity estimate (log intensity, higher = more binding, comparable within an allelic series)"
same,binding signal,[40],"11 upbm affinity estimate (log intensity, higher = more binding, comparable within an allelic series)"
same,binding signal,[30],"9 upbm affinity estimate (log intensity, higher = more binding, comparable within an allelic series)"
same,binding signal,[16],"11 upbm affinity estimate (log intensity, higher = more binding, comparable within an allelic series)"
same,binding signal,[41],"8.74 upbm affinity estimate (log intensity, higher = more binding, comparable within an allelic series)"
same,binding signal,[42],"11.8 upbm affinity estimate (log intensity, higher = more binding, comparable within an allelic series)"
